C-LANA FP – blocks KSHV LANA C-terminal domain binding to DNA | AID 504423 | inhibition, % at 9 µM | MBP-C-LANA/FAM-LBS DNA binding, fluorescence polarization | 340,000 compounds, 0.078% hits;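 active means highest replicate inhibition at or above 60% at 9 µM, even if other replicates fall short; inactive means all replicates below 60% inhibition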
RTF Ca sens inh – cardiac RTF calcium desensitization; IANBD-labeled cardiac RTF, Ca2+ fluorescence; inhibition, % at 7.15 µM; P19429+P45379; 340,000 compounds, 0.12% hits;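 active means inhibition above the mean inhibition of all tested compounds plus 3 SD, cut at about 17% in these data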;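 further: assay run at fixed EC70 calcium of 1.6 mM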
LANA-H2A inh – blocks KSHV LANA binding to histone H2A/H2B; Q9QR71; cell-free LANA-H2A/H2B peptide, fluorescence polarization; inhibition, % (test concentration not listed); 320,000 compounds, 0.6% hits; AID 2629; in the data active means inhibition mostly above about 10%, no sharp cut-off; inactive means mostly below about 6.7%
Keap1 Nrf2 FP – inhibitors of human Keap1-Nrf2 protein-protein interaction | Keap1 Kelch-Nrf2 peptide fluorescence polarization, 1536-well | inhibition, % at 9.4 µM | AID 504523 | Q14145 | 340,000 compounds, 0.15% hits; in the data active means inhibition above about 12%;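 further: human Keap1 Kelch domain with fluorescein labeled Nrf2 9mer peptide probe; higher means more block of Keap1 binding to Nrf2 peptide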
Target sequence (Q14145 whole entry, looked up, the tested form may be a part): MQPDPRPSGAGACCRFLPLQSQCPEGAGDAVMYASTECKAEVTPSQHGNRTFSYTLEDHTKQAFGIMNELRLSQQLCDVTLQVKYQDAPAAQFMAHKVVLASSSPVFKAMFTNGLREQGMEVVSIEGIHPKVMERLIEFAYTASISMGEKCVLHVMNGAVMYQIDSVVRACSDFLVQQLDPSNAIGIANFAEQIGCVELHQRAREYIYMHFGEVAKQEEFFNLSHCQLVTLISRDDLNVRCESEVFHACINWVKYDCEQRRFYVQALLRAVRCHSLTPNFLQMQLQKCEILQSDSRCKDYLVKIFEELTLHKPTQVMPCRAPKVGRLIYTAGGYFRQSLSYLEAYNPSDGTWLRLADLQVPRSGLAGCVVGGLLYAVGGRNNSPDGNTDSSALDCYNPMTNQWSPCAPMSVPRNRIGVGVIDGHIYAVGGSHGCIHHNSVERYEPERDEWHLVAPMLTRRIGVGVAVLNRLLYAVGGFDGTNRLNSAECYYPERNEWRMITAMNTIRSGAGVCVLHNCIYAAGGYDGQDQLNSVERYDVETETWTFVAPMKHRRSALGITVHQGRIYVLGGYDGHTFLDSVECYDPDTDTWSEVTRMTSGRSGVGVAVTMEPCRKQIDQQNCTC
eLon inh – inhibits E. coli Lon protease; AID 602123; purified E. coli Lon protease, fluorescence polarization; 360,000 compounds, 0.42% hits; P0A9M0; inhibition, % at 7.94 µM; in the data active means inhibition above about 13%, passing the limit was not always enough
cardiac RTF act – increases calcium sensitivity of human cardiac regulated thin filaments; IANBD-labeled TnC RTF fluorescence at EC20 calcium; 0% EC20 calcium, 100% full calcium; AID 493008; 340,000 compounds, 0.24% hits; activation, % at 7.2 µM; P19429+P45379;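 active means activation above the mean over all tested compounds plus 3 SD, cut at about 30% in these data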;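 further: rise in fluorescence read as greater calcium sensitivity of cardiac thin filaments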
eLon confirm – E. coli Lon inhibition confirmation; 1,400 compounds, 31% hits; shares compounds with eLon inh; purified E. coli Lon, fluorescence polarization; inhibition, % at 7.94 µM; in the data active means inhibition above about 16%
Numbers stand for hits; – = inactive; · = no result shown; + = active, no number. Sampled rows, rich in hits. Any-hit rate of the full collection: about 1.3%.

SMILES	C-LANA FP	RTF Ca sens inh	LANA-H2A inh	Keap1 Nrf2 FP	eLon inh	cardiac RTF act	eLon confirm
CN(C)c1ccc(NC(=O)CN2CCc3ccccc3C2)cc1	–	–	–	–	–	–	·
CCCn1c(N)c(N(CCOC)C(=O)/C=C/c2ccc(C(=O)OC)cc2)c(=O)[nH]c1=O	–	–	–	–	–	–	·
CCSC1=N/C(=C\c2ccc(-c3ccccc3[N+](=O)[O-])o2)C(=O)S1	–	–	–	–	37	–	–
CN(N=Nc1cccc([N+](=O)[O-])c1)c1ccccc1	–	–	–	–	–	–	·
CC(C)C(=O)N1CCN(c2ccccc2NC(=O)c2cccc3ccccc23)CC1	–	–	–	–	–	–	·
Cc1oc(/N=C/c2ccc(O)cc2O)c(C#N)c1C	–	–	–	–	14.0	–	–
O=C1NC(=S)CN1c1ccccc1	–	–	–	–	33	–	–
c1ccc(C2(Cn3ccc4ccccc43)OCCO2)cc1	–	–	–	–	24.6	–	–
CCOC(=O)C1CCCN(C(=O)C2COc3ccccc3O2)C1 (stereo unspecified)	–	–	·	–	–	–	·
CSc1ccccc1NC(=O)Cn1nc([N+](=O)[O-])cc1C	–	–	–	–	–	–	·
O=C(c1[nH]ncc1-c1ccccc1)C1CO1 (stereo unspecified)	–	–	–	–	50	–	21
O=C(O)c1ccccc1C(=O)N1CCN(c2ccccc2)CC1	–	–	–	–	–	–	·
C[C@H](O)[C@@H]1CN2CCc3c([nH]c4ccccc34)[C@@H]2C[C@@H]1N(C)C(=S)NCCc1ccccc1	·	·	·	·	197.3	·	120.6
COc1cc(C(=S)N2CCOCC2)cc(OC)c1O	–	–	–	–	–	–	·
CC(=O)OCC(OC(C)=O)C(OC(C)=O)C(OC(C)=O)C(=O)Nc1cccc(C)c1 (stereo unspecified)	–	–	–	–	–	–	·
CCC(C)[C@H](NC(=O)NCCC1=CCCCC1)C(=O)OC (stereo partly specified)	–	–	–	–	–	–	·
O=C(C1CC(=O)N(c2ccc(F)cc2)C1)N1CCCCC1 (stereo unspecified)	–	–	–	–	–	–	·
COc1ccc(-c2[nH]ncc2CN2CCC(C(=O)c3ccc(F)cc3)CC2)cc1	–	–	–	–	–	–	·
O=C(Nc1cccc(O)c1)C1CCCN1C(=O)OCc1ccccc1 (stereo unspecified)	–	–	·	–	17.8	–	–
CCOc1ccc(C=Nc2cccc3ncccc23)cc1	–	–	–	–	–	–	·
Cc1cccc(NC(=O)CN2CCN(C(=O)CN3C(=O)NC4(CCCCC4C)C3=O)CC2)c1C (stereo unspecified)	–	–	·	–	–	–	·
N#Cc1c(Cl)nc(N/N=C/c2ccccc2)c(Cl)c1Cl	–	–	–	–	–	–	·
Cc1noc(C)c1COC(=O)c1cc(S(=O)(=O)N2CCOCC2)ccc1Cl	–	–	–	–	–	–	·
N#Cc1c(N2CCCC2)nc(N)c2c(N)nc(N3CCCC3)cc12	–	–	–	–	51	–	–
Cc1ccccc1C(=O)N1CCN(c2ccc(N3CCOCC3)nn2)CC1	–	–	–	–	23	–	–
SMILES	C-LANA FP	RTF Ca sens inh	LANA-H2A inh	Keap1 Nrf2 FP	eLon inh	cardiac RTF act	eLon confirm
CC1CC(C)(C)NC(=S)N1CC(=O)N1CCN(Cc2ccccc2)CC1 (stereo unspecified)	–	–	–	–	–	–	·
CCCOc1ccc(/C=C/C(=O)Nc2ccc([N+](=O)[O-])cc2)cc1	–	–	–	–	19	–	–
Cc1nn(Cc2ccccc2)c(Cl)c1C(=O)OC(C)C#N (stereo unspecified)	–	–	–	–	–	–	·
CC1=NN(C(N)=S)C(=O)C1N=Nc1ccccc1O (stereo unspecified)	–	–	–	–	18.5	–	26.2
c1cc(-c2ccoc2)n2ccnc2c1	·	·	·	·	73	·	–
CC1CCN(Cc2nnc(-c3cccc(Br)c3)o2)CC1	–	–	–	–	–	–	·
CCOC(=O)c1[nH]c(C)c(C(=O)OCC(=O)N2CCc3ccccc32)c1C	–	–	–	–	138.8	–	–
Cc1onc(-c2c(Cl)cccc2Cl)c1C(=O)N=C(N)N1CCOCC1	–	–	–	–	–	–	·
CCCC(=O)NC(c1ccc(OC)c(OC)c1)c1cc(Cl)c2cccnc2c1O (stereo unspecified)	–	–	–	–	17	–	48
CCCCN(C)CC(O)Cn1cc(/C=C/C(=O)c2ccc(OCC)cc2)c2ccccc21 (stereo unspecified)	·	·	–	·	·	·	·
CCN1CCN(CC(=O)N2N=C(c3ccc(OC)cc3)CC2c2ccc(OC)cc2)C(=O)C1=O (stereo unspecified)	–	–	–	–	–	–	·
CC(C)(C)OC(=O)NCCc1nnc(SCc2c(Cl)cccc2Cl)o1	–	–	–	–	–	–	·
CCCCn1c(=NC(=O)c2cccnc2)c(C#N)cc2c(=O)n3cccc(C)c3nc21	–	–	–	–	24.4	–	–
COc1ccccc1N(Cc1ccccc1)S(=O)(=O)c1cccc(C(=O)Nc2ncccc2C)c1	–	–	–	–	–	–	·
O=C(Cn1cc(C(F)(F)F)ccc1=O)N1CCCc2ccccc21	–	–	–	–	–	–	·
C[C@H](NC(=O)C1CC(=O)N(c2ccc(F)cc2)C1)C(=O)N1CCCCC1 (stereo partly specified)	–	–	–	–	20.2	–	–
O=C(Nc1c(O)c2ccccc2[nH]c1=O)c1ccco1	–	–	–	–	–	–	·
CC(C)C[C@@H](CN1CCC[C@H]1CN1C(=O)C(=O)NC[C@@H]1Cc1ccccc1)N1C[C@H](Cc2ccc(O)cc2)N(CC2CCCCCC2)C(=O)C1=O	·	·	·	·	11	·	–
O=C(c1ccc(-c2ccc([N+](=O)[O-])cc2)o1)N1CCN(S(=O)(=O)c2cccs2)CC1	–	–	–	–	–	–	·
COC(=O)C(Cc1ccccc1)NC(=O)CNC(=O)c1ccc(Br)cc1 (stereo unspecified)	–	–	–	–	–	–	·
O=C(Nc1ccccc1C(=O)N1CCN(Cc2ccccc2)CC1)c1ccc(F)cc1	–	–	–	–	22	–	–
O=C(COc1ccc(F)cc1)Nc1nc(-c2ccccn2)cs1	–	–	–	–	18.5	–	–
CC(=O)C[C@@H](O)CC(=O)[C@H]1OC(=O)CCCCCc2ccccc21	–	–	–	–	–	–	·
COc1cccc(C(=O)Oc2ccc3ccc(=O)oc3c2)c1	–	–	–	–	23	–	47
Cc1c(C(=O)O)c(O)cc2c1C(=O)c1c(O)c([C@@H]3O[C@H](CO)[C@@H](O)[C@H](O)[C@H]3O)c(O)c(O)c1C2=O	–	–	–	–	44.9	–	21.8
Cc1[nH]c(=O)nc(SCc2cccc(Cl)c2)c1C#N	–	–	–	–	–	–	·
COCCn1c(N)c(N(Cc2ccccc2)C(=O)C2=COCCO2)c(=O)[nH]c1=O	–	–	–	–	29	–	–
